# HP1b chromo inh: blocks HP1-beta chromodomain binding to methylated histone tails; P83916; AlphaScreen HP1-beta / biotin-H3K9me3 peptide binding; Potency, µM (series often up to 114 µM), inactives show top-dose activity change, negative = inhibition, hits mostly inhibitors; hit rate 0.56% among 390,000; AID 540317; also: nearly all actives have a fitted effect of over 70% in size
#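 HP1-beta protein (50 nM final) preincubated 30 min at room temperature with biotinylated H3(1-18)K9me3 peptide (50 nM) in PBS pH 7.4, 0.01% Tween-20, then compound added for 30 min. AlphaScreen streptavidin donor/nickel chelate acceptor beads (10 ug/mL final), 30 min dark, luminescence read.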
# Sfp PPTase inh: blocks B. subtilis Sfp PPTase activity; Q9F4F7; Biochemical Sfp PPTase activity, qHTS; Potency, µM, for the others: largest response in the series, negative = inhibition, hits mostly inhibitors; hit rate 3.5% among 310,000; AID 1490;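 also: the enzyme is Sfp with the accession as filed and its product quenches rhodamine fluorescence; 0% = enzyme reaction without inhibitor and -100% = no enzyme wells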
#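 Step 1, compound plus 15 nM Sfp-PPTase, 15 min, room temperature. Step 2, add rhodamine-CoA (5 uM) and BHQ-2-YbbR (12.5 uM). Step 3, read 525/598 nm fluorescence at 0 and 30 min.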
# G9a inh: G9a (human) methyltransferase inhibition. Potency, µM (titrated, usually from 102 µM), for the others: top-dose activity, negative = inhibition, most hits filed as inhibitors. hit rate 8.8% among 350,000. Q96KQ7. AID 504332. G9a H3K9 monomethylation, AlphaScreen, 2 h; also: % is scaled to controls: 0 for no effect and ±100 for the full control effect; nearly all actives have a fitted effect of over 75% in size
#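 Readings reflect AlphaScreen signal from monomethyl-H3K9 antibody detection. HMT at 20 nM; substrate b-H3K9 500 nM; cofactor SAM 20 uM; 2 h RT reaction; compounds tested as titrations in qHTS with 15 min preincubation.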
# JMJD2A Tudor inh: blocks the human JMJD2A Tudor domain; Potency, µM (highest dose often 114 µM), without a hit: at the top dose activity change, negative = inhibition, hits mostly inhibitors; AID 504339; O75164; hit rate 4.4% among 390,000; AlphaScreen JMJD2A-Tudor / H3K4me3 peptide binding; also: % is scaled to controls: 0 for no effect and ±100 for the full control effect; nearly all actives have a fitted effect of over 50% in size
# PLK1 PBD block: inhibitors of human PLK1 polo-box domain binding; Plk1 PBD binding of FITC phosphopeptide, fluorescence polarization; Potency, µM, without a hit: max response, negative = inhibition, actives largely listed as inhibitors; hit rate 2.8% among 360,000; AID 720504; also: series mostly up to about 57 µM; % is scaled to controls: 0 for no effect and ±100 for the full control effect; nearly all actives have a fitted effect of over 65% in size
# BAZ2B inh: BAZ2B (human) inhibition; Q9UIF8; AlphaScreen BAZ2B-H3K14Ac peptide displacement; Potency, µM (titrated, usually from 114 µM), without a hit: at the top dose activity change, negative = inhibition, hits mostly inhibitors; hit rate 4.4% among 360,000; also: % is scaled to controls: 0 for no effect and ±100 for the full control effect; nearly all actives have a fitted effect of over 60% in size
# Target sequence (Q9UIF8 whole entry, looked up): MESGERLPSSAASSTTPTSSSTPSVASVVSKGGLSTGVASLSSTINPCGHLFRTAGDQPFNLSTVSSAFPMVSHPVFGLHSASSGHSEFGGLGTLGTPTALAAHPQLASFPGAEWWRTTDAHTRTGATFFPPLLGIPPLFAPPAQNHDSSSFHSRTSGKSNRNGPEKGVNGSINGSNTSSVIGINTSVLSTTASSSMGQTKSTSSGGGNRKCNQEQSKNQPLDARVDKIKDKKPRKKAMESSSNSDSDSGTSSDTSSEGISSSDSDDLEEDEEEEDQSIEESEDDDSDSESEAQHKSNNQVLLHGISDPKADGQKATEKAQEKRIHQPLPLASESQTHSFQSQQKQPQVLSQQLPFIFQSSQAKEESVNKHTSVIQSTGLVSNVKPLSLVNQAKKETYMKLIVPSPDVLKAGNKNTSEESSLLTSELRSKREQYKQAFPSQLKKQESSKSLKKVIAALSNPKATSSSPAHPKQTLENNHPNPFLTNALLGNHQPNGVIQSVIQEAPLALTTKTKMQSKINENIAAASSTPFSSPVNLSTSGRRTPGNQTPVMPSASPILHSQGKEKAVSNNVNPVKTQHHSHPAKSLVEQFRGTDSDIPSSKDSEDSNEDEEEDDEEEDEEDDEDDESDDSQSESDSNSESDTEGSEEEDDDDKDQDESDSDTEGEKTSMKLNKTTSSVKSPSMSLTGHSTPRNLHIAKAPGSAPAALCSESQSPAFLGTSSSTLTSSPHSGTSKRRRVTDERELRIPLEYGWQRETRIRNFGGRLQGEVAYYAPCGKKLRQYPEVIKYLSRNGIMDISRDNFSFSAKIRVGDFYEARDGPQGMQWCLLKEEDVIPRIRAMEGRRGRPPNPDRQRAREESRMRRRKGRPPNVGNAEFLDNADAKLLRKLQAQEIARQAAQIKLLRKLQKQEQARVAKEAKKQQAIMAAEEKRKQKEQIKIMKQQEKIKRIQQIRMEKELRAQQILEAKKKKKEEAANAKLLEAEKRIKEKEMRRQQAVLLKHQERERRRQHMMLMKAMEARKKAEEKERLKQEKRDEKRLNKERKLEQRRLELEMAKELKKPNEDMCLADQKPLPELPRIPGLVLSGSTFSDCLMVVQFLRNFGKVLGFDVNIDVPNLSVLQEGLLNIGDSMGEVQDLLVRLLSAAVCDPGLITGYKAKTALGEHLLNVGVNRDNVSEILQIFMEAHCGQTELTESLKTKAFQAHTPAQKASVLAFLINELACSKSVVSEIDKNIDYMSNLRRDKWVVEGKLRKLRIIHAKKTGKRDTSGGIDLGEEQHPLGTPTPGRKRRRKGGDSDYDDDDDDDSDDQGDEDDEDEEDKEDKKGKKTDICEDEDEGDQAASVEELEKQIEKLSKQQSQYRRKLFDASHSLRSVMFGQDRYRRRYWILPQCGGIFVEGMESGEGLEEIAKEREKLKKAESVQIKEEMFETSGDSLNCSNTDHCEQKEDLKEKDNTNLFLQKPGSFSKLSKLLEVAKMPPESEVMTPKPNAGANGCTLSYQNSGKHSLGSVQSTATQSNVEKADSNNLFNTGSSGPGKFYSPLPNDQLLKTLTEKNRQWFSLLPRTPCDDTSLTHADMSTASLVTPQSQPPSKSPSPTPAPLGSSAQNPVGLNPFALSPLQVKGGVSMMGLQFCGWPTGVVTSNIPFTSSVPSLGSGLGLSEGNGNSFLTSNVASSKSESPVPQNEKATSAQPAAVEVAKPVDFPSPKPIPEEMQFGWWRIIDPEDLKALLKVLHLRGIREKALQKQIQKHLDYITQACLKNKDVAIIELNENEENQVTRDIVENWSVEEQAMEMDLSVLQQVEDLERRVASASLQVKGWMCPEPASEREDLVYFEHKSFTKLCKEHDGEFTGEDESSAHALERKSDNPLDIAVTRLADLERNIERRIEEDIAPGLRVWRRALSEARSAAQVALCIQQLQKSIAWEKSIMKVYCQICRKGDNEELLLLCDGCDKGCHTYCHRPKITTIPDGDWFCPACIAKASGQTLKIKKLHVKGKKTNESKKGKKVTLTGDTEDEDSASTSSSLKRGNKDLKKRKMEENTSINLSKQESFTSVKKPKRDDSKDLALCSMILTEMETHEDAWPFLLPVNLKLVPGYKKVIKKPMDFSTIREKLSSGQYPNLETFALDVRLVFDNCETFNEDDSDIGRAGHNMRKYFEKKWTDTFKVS
#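 In this displacement format the biotinylated H3(5-23) peptide acetylated at Lys14 serves as ligand at 50 nM, with BAZ2B at 50 nM in PBS pH 7.4 containing 0.01% Tween-20. Donor and acceptor beads are 10 ug/mL final.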
# * marks the source's active call; other numbers are inactive results; ? = inconclusive; . = not tested or not shown; [ ] = remark or other dose. Compounds with a hit are over-represented: about 12% of the library has one in this group of screens. Calls follow the shape of the dose curve; as a rule, active = well fitted curve in the direction sought with a large enough effect; inconclusive = small, poorly fitted or top-dose-only effect, or another doubt; inactive = no such curve, though single readings can be large; an effect the other way counts as inactive or inconclusive. Potency is read from the fitted curve at half-maximal effect.
SMILES,HP1b chromo inh,Sfp PPTase inh,G9a inh,JMJD2A Tudor inh,PLK1 PBD block,BAZ2B inh
CCN1CCN(CCCNC(=O)c2ccc3c(c2)NC(=O)/C(=C\c2cccc(C)c2)S3)CC1,15%,35µM*,35µM*,?,-3%,?
CS(=O)(=O)c1ccc(Cl)c(NC(=O)Cc2c(F)cccc2Cl)c1,37%,12%,-4%,-9%,1%,-11%
O=C(O)CSc1cc(NS(=O)(=O)c2cccc([N+](=O)[O-])c2)c2ccccc2c1O,10µM*,2.8µM*,2.5µM*,-35%[11.4 µM],1.5µM*,?
CC1CC(=O)Nc2ccccc2N1S(=O)(=O)c1ccccc1 (stereo unspecified),-3%,-17%,-23%[59 µM],18µM*,27µM*,37%
CCC1=NN(C(=O)c2ccccc2Br)C(O)(c2ccc(Br)cc2)C1 (stereo unspecified),37%,9%,?,-14%,-12%,-34%
O=C(Cc1cccc2ccccc12)Nc1nnc(-c2cccc([N+](=O)[O-])c2)s1,26%,?,?,-14%,-7%,-10%
O=C(CCN1c2ccccc2Sc2ccccc21)OCC(=O)N1CCN(C(=O)c2ccco2)CC1,?,11%,?,?,-2%,50µM*
Cc1cccc(CN2CCN(c3ncccn3)CC2)c1,?,?,.,2.8µM*,-1%,?
CCNc1nc(NCc2ccc(F)cc2)c2cnn(C)c2n1,20%,.,-4%[59 µM],50µM*,.,-12%
CC1(C)CC(NC(=O)c2ccc(-c3ccc([N+](=O)[O-])cc3)o2)CC(C)(C)N1,16%,-23%,45µM*,-32%,-28%,-33%
CCOC(=O)c1cc2c(=O)n3ccccc3nc2n(Cc2ccco2)c1=NC(=O)c1cccc(OC)c1,13%,28µM*,-24%,-7%,-7%,-15%
CCC(=O)N1c2ccccc2NC2=C(C(=O)CC(c3ccco3)C2)C1c1ccco1 (stereo unspecified),3%,-21%,-51%[12.7 µM],-8%,-5%,-33%
O=C(Nc1ccc(F)cc1)c1ccc(-n2cnc3cccnc32)cc1,47%,.,-1%[59 µM],-1%,.,-12%
O=[N+]([O-])c1ccccc1OCCCN1CCc2ccccc2C1,34%,16%,?,-20%,-5%,-35%
c1cc(SSc2ccncc2)ccn1,?,35µM*,0.56µM*,14µM*,1.9µM*,?
CSc1ccc(CNC(=O)C2CCN(c3nnc(-n4cccc4CNc4ccc(C)cc4)s3)CC2)cc1,4%,.,5%[59 µM],?,.,-8%
Fc1ccc(-c2n[nH]c(=S)n2/N=C/c2c[nH]c3ccccc23)cc1,20%,-4%,1.8µM*,?,-6%,8%
COc1cccc(Cn2c(=O)c(-c3ccc(Cl)cc3)nc3cnc(N4CCNCC4)nc32)c1,.,40µM*,4%[0.501 µM],.,.,.
COc1ccc(CNC(=O)c2ccc(-c3ccccc3)cc2)cc1OC,14%,-1%,-7%[59 µM],-9%,-10%,4%
CN(Cc1ccc(Br)cc1)CC(O)COc1cccc(Br)c1 (stereo unspecified),?,-16%,22µM*,5µM*,0%,79µM*
Cc1ccc(-c2nc3ccccn3c2Nc2ccccc2)o1,12%,20µM*,50µM*,-8%,-24%,-31%
O=C(O)c1cc(Cl)n[nH]c1=O,.,.,.,.,-8%,.
O=C(N/N=C1/C[C@@H](O)[C@@H](O)[C@@H]2[C@@H]3C(=O)N(Cc4ccc5c(c4)OCO5)C(=O)[C@H]3CC[C@@H]12)OCc1ccccc1,.,-2%,.,.,.,.
COc1ccc(Cc2cc(NCc3ccccc3)c3ncn(C(C)C)c3c2)cc1,-36%,.,.,40µM*,7%,.
O=C(Cn1c(-c2ccccc2)c[n+]2ccsc12)c1ccc([N+](=O)[O-])cc1,8%,-13%,-38%,-31%,30µM*,-18%
SMILES,HP1b chromo inh,Sfp PPTase inh,G9a inh,JMJD2A Tudor inh,PLK1 PBD block,BAZ2B inh
COc1ccc(-c2csc(=NCCO)n2-c2ccccc2)cc1,?,-7%,50µM*,?,-22%,32µM*
O=C1C(Nc2ccccc2)=C/C(=N/S(=O)(=O)c2cccs2)c2ccccc21,11µM*,?,8.9µM*,4µM*,-24%,2.8µM*
O=[N+]([O-])c1cccc(-c2nc(-c3ccncc3)no2)c1,10%,1%,48%[12.7 µM],-4%,4%,-32%
CCOC(=O)N1CCN(S(=O)(=O)c2ccc(OC)c(C(=O)N3CCCCC3)c2)CC1,9%,-6%,8%,-7%,-1%,-16%
CCCCCC(=O)/C=C/[C@H]1[C@H](O)CC(=O)[C@@H]1C/C=C\CCCC(=O)O,.,0%,.,.,.,.
COc1ccccc1-c1nn2c(-c3cc(-c4ccccc4)n[nH]3)nnc2s1,4%[57 µM],.,.,-10%[57.1 µM],.,.
Cc1csc(Nc2cccc3ccccc23)n1,?,1%,45µM*,?,-18%,50µM*
c1coc(-c2cnc3ccccc3n2)c1,.,.,.,.,-17%,.
CC(NC(=O)/C(=C\c1ccco1)NC(=O)c1ccccc1Br)C(=O)O (stereo unspecified),13%,4%,?,?,-19%,2%
O=C(O)CCCNc1ccc(S(=O)(=O)Nc2ccccc2C(=O)O)cc1C(=O)O,8%,22%,50µM*,-34%,1%,?
COC(=O)c1ccc(-c2ccco2)n1Cc1nc(-c2ccc(OC)c(OC)c2)oc1C,-22%,20µM*,?,-35%,-9%,?
CCNC(=O)c1c(O)c2c([nH]c1=O)CCCC2,-13%,18%,?,-10%[11.4 µM],27µM*,-16%
COc1cc(F)c(S(=O)(=O)N2CCN(S(=O)(=O)c3ccc4c(c3)OCCO4)CC2)c(F)c1,.,.,.,-7%,.,.
CCOC(=O)c1[nH]cnc1C(=O)NC1CCN(C(=O)OC(C)(C)C)CC1,15%,.,5%[0.501 µM],-24%,0%,?
COc1cccc(NC(=O)c2nnn(CC(=O)Nc3cc(C)cc(C)c3)c2N)c1,8%,-3%,12%[59 µM],28µM*,27µM*,-6%
O=C(Cn1nc(Cl)nc1Cl)c1ccccc1,24%,14%,13%,?,17µM*,-5%
CCOc1ccc(/C=C2\SC(=S)N(CC(=O)NCCCN3CCOCC3)C2=O)cc1,-25%,-8%,?,?,-9%,-31%
CN=c1scc(C)n1/N=C/c1cc(Br)c(O)c(Br)c1,-10%,-21%,11µM*,?,-20%,35µM*
Cc1ccnn1CCC(=O)N1CCCC(CCC(=O)N2CCN(c3ccccn3)CC2)C1 (stereo unspecified),22%,17%,13%,-10%,-1%,-1%
O=C(N/N=C/C(Br)=C\c1ccccc1)c1n[nH]c2c1CCC2,6%,28µM*,?,-23%,-5%,-4%
COc1cc(/C=N/N2C(=O)CSC2=S)cc(Br)c1O,?,-6%,45µM*,45µM*,?,40µM*
O=C(Cn1nc(C(=O)O)c2ccccc2c1=O)Nc1ccc(F)cc1F,21%,7%,20%,-5%,-2%,3%

# Screening results (PubChem)
